FLuc modulator = firefly luciferase modulation, counter-screen for miR-21 project. 360,000 tested, 6.9% active. purified FLuc, Km substrates, luminescence inhibition. P08659. AID 588342. Potency, µM (doses to about 57.5 µM), without a hit: at the top dose activity change, negative = inhibition, actives largely listed as inhibitors;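 further: plate controls were vehicle for no effect and reference inhibitor for full effect; nearly all actives have a fitted effect of over 55% in size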
Target sequence (P08659 whole entry, looked up): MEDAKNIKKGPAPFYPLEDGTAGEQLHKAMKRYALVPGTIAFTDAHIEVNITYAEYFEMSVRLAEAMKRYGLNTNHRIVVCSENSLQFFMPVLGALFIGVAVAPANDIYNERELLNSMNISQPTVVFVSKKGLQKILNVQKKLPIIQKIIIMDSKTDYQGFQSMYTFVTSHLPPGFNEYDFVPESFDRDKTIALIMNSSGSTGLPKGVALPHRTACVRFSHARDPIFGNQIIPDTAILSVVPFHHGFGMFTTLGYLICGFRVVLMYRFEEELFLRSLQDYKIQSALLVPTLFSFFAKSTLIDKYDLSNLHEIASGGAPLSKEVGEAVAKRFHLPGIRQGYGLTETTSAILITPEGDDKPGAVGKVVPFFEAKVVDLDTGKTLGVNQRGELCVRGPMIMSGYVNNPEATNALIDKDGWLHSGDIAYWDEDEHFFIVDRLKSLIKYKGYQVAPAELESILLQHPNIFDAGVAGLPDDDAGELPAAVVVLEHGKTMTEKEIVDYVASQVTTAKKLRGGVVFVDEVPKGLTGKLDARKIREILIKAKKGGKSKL
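Purified P. pyralis luciferase (10nM final) with 10uM D-luciferin and 10uM ATP (Km levels) in 50mM Tris acetate pH 7.5, 10mM Mg acetate, 0.01% Tween-20, 0.05% BSA; qHTS 6-point titration, ~60 µM downward; luminescence read.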
KinaseGlo FLuc = blocks Kinase-Glo luciferase, a counter-screen artifact | Q27757 | Kinase-Glo luciferase, ATP luminescence, 8 min | Potency, µM (highest dose often 38.3 µM), inactives show at the highest dose activity change, negative = inhibition, usual class: inhibitors | 200,000 tested, 0.28% active; further: on the % scale 0 is the no-effect control and ±100 the full control effect; nearly all actives have a fitted effect of over 60% in size
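Luminescence was the read-out, taken after 8-minute incubation at ambient temperature. Luciferase turned over luciferin with 10 uM ATP in imidazole pH 7.2 buffer containing KCl, MgCl2, Tween 20 and BSA.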
NPC1 prom act = activators of NPC1 promoter | Huh7 NPC1 promoter luciferase reporter, 24 h | Potency, µM (doses to about 9.22 µM), without a hit: at the top dose activation, actives largely listed as activators | 320,000 tested, 2.4% active | AID 485313; further: % of control where 0% means no effect; nearly all actives have a fitted effect of over 60% in size
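Stably transfected Huh7 (NPC1 promoter→luciferase), 1500 cells/well in Opti-MEM + 10% FBS, 2 h settle, then compound 24 h at 37 °C. Luminescence after 10 min with Amplite reagent.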
SMN2 splice enh = SMN2 splice variant enhancement | HEK293 SMN2-luciferase splicing reporter, luminescence, 30-36 h | Potency, µM (titrated, usually from 46.1 µM), without a hit: at the highest dose activity change, positive = activation, usual class: activators | 210,000 tested, 2.8% active; further: % of control where 0% means no effect; nearly all actives have a fitted effect of over 55% in size
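HEK293 cells carry an SMN2 minigene-luciferase reporter in which exon 7 inclusion puts luciferase in frame. Cells were seeded at 2000 cells/well, attached for 10-12 hours, then exposed to compounds for 30-36 hours at 37C before ONE-Glo luminescence.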
Rab9 prom act = activators of Rab9 promoter. Huh7 Rab9 promoter-luciferase reporter, luminescence, 24 h. Potency, µM (doses to about 9.22 µM), for inactives: top-dose activation, negative = inhibition, most hits filed as activators. 320,000 tested, 2.8% active. AID 485297; further: % of control where 0% means no effect; nearly all actives have a fitted effect of over 60% in size
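Luciferase signal after 10 min detection reagent at ambient indicates Rab9 promoter upregulation; stably transfected Huh7 cells were treated 24 h with compound in DMSO at 37 °C, 5% CO2.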
ELG1 genotox = induces genotoxicity in HEK293T cells with luciferase-tagged ELG1. HEK293T ELG1-luciferase reporter, luminescence, 16 h. Potency, µM (doses to about 46 µM), without a hit: top-dose activity change, positive = activation, usual class: activators. 330,000 tested, 1.3% active; further: % of control where 0% means no effect; nearly all actives have a fitted effect of over 60% in size
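DMSO vehicle served as control against compound-treated ELG1-luciferase HEK293T cells; exposure lasted 16 hr at 37 °C and 5% CO2, followed by ONE-Glo luminescence detection after 30 min.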
* marks the source's active call; other numbers are inactive results; ? = inconclusive; . = no result shown; [ ] = remark or other dose. The list is not random: actives were taken first. Their share in the collection is about 7.4%. The call rests on the fitted dose curve; in most records, active means well fitted curve in the direction sought with a large enough effect; inconclusive means small, poorly fitted or top-dose-only effect, or another doubt; inactive means no such curve, though single readings can be large; an effect the other way counts as inactive or inconclusive. Potency means the concentration at half of the fitted maximal effect.

SMILES	FLuc modulator	KinaseGlo FLuc	NPC1 prom act	SMN2 splice enh	Rab9 prom act	ELG1 genotox
Cc1ccc(-c2cc(C(=O)N/N=C/c3c(C)nn(-c4ccccc4)c3C)n[nH]2)s1	11µM*	0%	-12%	-71%	-15%	-5%
Cc1cccc(CN2C(=O)c3ccccc3S(=O)(=O)c3ccc(C(=O)N4CCN(c5cc(C)ccc5C)CC4)cc32)c1	1%	.	.	-6%	.	.
Cc1ccc(Nc2ncnc3c2cnn3-c2ccccc2)c(C)c1	19µM*	.	.	.	.	.
O=C(CN1CCCCC1)N/N=C/c1ccc(Cl)cc1	-13%	.	-1%	.	7%	3%
COc1cc(CNc2ccc(N3CCCC3)cc2)ccc1OCc1ccccc1	6µM*	-2%	16%	59%	19%	?
O=c1[nH]c(C(Cl)(Cl)Cl)nc2ccc3ccccc3c12	-19%	.	1%	.	0%	-5%
Nc1ccc(CCc2nc3ccccc3o2)cc1	2.7µM*	-1%	2.5µM*	13µM*	1.6µM*	2.9µM*
C=CCOc1ccc2c(OC)c3ccoc3nc2c1OC	9.5µM*	-8%	22%	13µM*	2%	?
CC1(C)NC(=O)N(CCCOc2ccc(Br)cc2Cl)C1=O	11µM*	0%	2.8µM*	?	?	15µM*
c1ccc2c(Nc3nc4c(s3)CCCC4)cccc2c1	4.8µM*	-13%	?	?	3.5µM*	?
Cc1cc(/C=N/NC(=O)c2ccc(O)cc2)c(C)n1C1CC1	?	2%	-1%	-1%	-5%	1%
Cc1cc2nccc(-c3ccc(Cl)cc3Cl)n2n1	?	.	?	.	28%	23%
COc1ccc(C(C#N)c2ccc(=O)[nH]n2)cc1 (stereo not drawn)	1%	-1%	-3%	2%	-3%	2%
COc1cccc(C(=O)COC(=O)CCCC(=O)NC2CCCCC2)c1	27µM*	.	-3%	.	0%	-1%
COc1ccc(CCC(=O)Nc2cccc(Cl)c2)cc1	?	-3%	-7%	25%	2%	-1%
O=C(Nc1ccc(-n2ccc(C(F)(F)F)n2)cc1)Nc1cccc(Cl)c1	11µM*	.	19%	.	26%	-1%
CCC(=O)Nc1ccc(NC(=O)c2cc3ccccc3o2)c(OC)c1	?	.	2.5µM*	.	4µM*	?
Cc1occc1C(=O)Nc1cccc2ccccc12	2.7µM*	-25%	2µM*	3.2µM*	1.6µM*	5.8µM*
NNc1nc(-c2ccccc2)cc(-c2ccc(Br)cc2)n1	?	.	-4%	.	-3%	-9%
CCc1cccc(N2C(=O)CS(=O)(=O)C23C(=O)N(Cc2ccccc2)c2ccc(C)cc23)c1 (stereo not drawn)	2%	.	.	.	.	.
CC(OC(=O)CCCSc1nc2ccccc2s1)C(=O)NC(N)=O (stereo not drawn)	?	-1%	-1%	4%	-3%	-1%
CCCN(CC1CC1)C(=O)COC(=O)c1oc2c(F)cccc2c1C	3%	.	1%	.	2%	-3%
COc1ccc2c(c1)c(C(C)=O)c(C)n2CCc1ccccc1	-6%	.	-4%	.	-5%	-1%
Cc1ccc2oc(-c3cccc(NC(=O)c4ccc(Br)o4)c3C)nc2c1	7.6µM*	-2%	10%	-19%	-3%	25%
CC(=O)N1CCc2c(sc(NC(=O)c3ccc([N+](=O)[O-])o3)c2C#N)C1	?	-20%	?	11µM*	4µM*	?
SMILES	FLuc modulator	KinaseGlo FLuc	NPC1 prom act	SMN2 splice enh	Rab9 prom act	ELG1 genotox
O=C(NCCc1ccccc1)Nc1ccc2c(c1)OCO2	11µM*	-2%	2.5µM*	14µM*	1.4µM*	?
O=c1/c(=C\c2ccc(F)cc2)sc2n1CCCN=2	13µM*	-12%	?	?	?	?
CC(=O)c1ccc(S(=O)(=O)N(C)CC(=O)NCc2ccco2)cc1	.	.	5%	.	18%	7%
COCc1c(C(=O)OC)nnn1-c1ccc(C(F)(F)F)cc1[N+](=O)[O-]	5%	0%	-1%	2%	0%	-1%
CCOc1cc(C2NC(=O)c3c(sc4c3CCN(C)C4)N2)ccc1OC(=O)c1ccc(F)cc1 (stereo not drawn)	-2%	.	.	-11%	.	.
O=C(NCCSCc1ccco1)Nc1ccccc1	17µM*	-3%	26%	.	24%	12%
CCOCc1nnc(NC(=O)c2cccc(OC)c2)s1	?	-6%	15%	?	13%	13%
O=C(O)CN1C(=O)C(=O)N(Cc2ccc(Cl)cc2Cl)C1=O	-3%	.	-4%	.	-2%	-5%
Cc1ccc(NC(CC(=O)c2ccccc2)c2ccc(F)cc2)cc1 (stereo not drawn)	-1%	-6%	3%	9%	0%	-1%
c1csc(C2=NNC(=NC3CCCCC3)SC2)c1	4.8µM*	-11%	1.3µM*	13µM*	1µM*	?
CCCOc1ccc(C(=O)Nc2ccc(CN3CCOCC3)cc2)cc1	13µM*	.	8%	.	-1%	1%
O=C(Nc1nc(-c2cccs2)cs1)c1ccc(Cl)cc1	11µM*	-3%	14%	6%	16%	?
COCCN(C(=O)Nc1ccc(OC)cc1)c1nc2ccccc2s1	-22%	.	12%	.	9%	1%
Cc1ccc(NC(=O)C2=C(O)CCn3c2nc2ccccc23)cc1	12µM*	-4%	17%	-16%	8%	1%
CC(=O)c1ccc(NC(=O)c2cn(-c3ccccc3)nc2-c2ccncc2)cc1	-1%	0%	-4%	14%	-5%	-1%
O=C1CCc2cc(NS(=O)(=O)c3ccccc3)cc3c2N1CC3	-8%	.	0%	.	-1%	4.1µM*
Cc1ccc(CCNC(=O)c2sc3nc4n(c(=O)c3c2C)CCC4)cc1	-1%	.	-5%	.	-1%	1%
CCOC(=O)c1nn(-c2ccc(C)cc2)c(=O)cc1OCC(=O)Nc1cccc(C)c1	-1%	.	2%	.	-6%	0%
CCCCC[C@H](O)/C=C/C1=C(C/C=C\CCCC(=O)O)C(=O)CC1	.	3%	.	-4%	.	.
COc1ccc(Nc2cccccc2=O)cc1	?	-4%	29%	2%	22%	3%
CCCCNc1c(-c2cccc(-c3ccc(OC)cc3)c2)nc2ccc(C)cn12	9.5µM*	.	16%	.	10%	-5%
Nc1cnn(C2OC(CO)C(O)C2O)c(=O)n1 (stereo not drawn)	3%	-2%	0%	?	3%	-10%
